Compounds without any hit were thinned out: in the full panel of roughly 79,000, 15% have a hit. Unmarked numbers belong to inactive results. No stated cut-off is given here; in the data, active means growth inhibition above about 70%; inactive means the rest.
Experiment: NCI Yeast Anticancer Drug Screen. Data for the rad50 strain (AID 155);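 further: 0% = growth of vehicle-only cultures of the same strain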
Settings: S. cerevisiae rad50 strain growth inhibition; at 50.0 µM; stronger effect = higher value
Outline: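 A DNA repair-deficient yeast mutant serves as the test organism; compound-induced growth inhibition is calculated against vehicle-treated cells.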

SMILES | growth inhibition [%]
C=CCCCCCCCCC(=O)OC1CCCCC1 | -9.25
O=C(O)C(Cc1ccccc1)c1ccccc1 (stereo not given) | -39.4
COc1cc(CC2c3cc(OC)c(OC)cc3CC[N+]2(C)C)c(Oc2cc(CC3c4cc(OC)c(OC)cc4CC[N+]3(C)C)ccc2OC)cc1OC (stereo not given) | 8.35
COC(C)C(NC=O)C(=O)O (stereo not given) | 18.8
O=C1c2ccccc2C(=Cc2cccnc2)c2ccccc21 | 35.3
CC1(C)OCCS1 | -4.2
CC(=O)Oc1nnc(-c2ccccc2)c(-c2ccccc2)n1 | 24.5
Clc1ccc(C2=NCCO2)cc1 | -23.8
CCCCCC(=O)N1SC(NC(=O)OC)=Nc2ccccc21 | 63.5
O=C1CC2(CCC(O)(c3ccc(Cl)cc3)C(C(=O)c3ccc(Cl)cc3)C2)C(=O)c2ccccc2N1 (stereo not given) | -15.1
CC(C)(C)OC(=O)CC1(C)NC(C(=O)O)C(C)(C)S1 (stereo not given) | 13.3
CCCCCCC(O)CCCCCC | 27.4
CCCCCCCCN(CCCCCCCC)CC(O)c1cc(-c2ccccc2)nc2c(-c3ccccc3)cccc12 (stereo not given) | 46.8
CCOC(=O)OCCOCCOC(=O)OCC | -2.25
NNC(=O)CSCC(=O)NN | -1.9
O=C(O)CCSCCCCCCCCCCCCSCCC(=O)O | 16.5
CC(=O)Cc1ccc2[nH]c(C)cc(=O)c2c1 | -2.15
O=[N+]([O-])c1cc(S(=O)(=O)O)cc(S(=O)(=O)O)c1O | 12.6
CN(C)c1nc2ccccc2[nH]1 | 2.6
CCOC(=O)C1CCCCC1C(=O)OCC (stereo not given) | -1.7

SMILES | growth inhibition [%]
CCCCCCCCCCCCOc1ccc(C(C)(C)C)cc1 | -12.2
Nc1nc2c(ncn2C2OC(CO)C3OP(=O)(O)OC32)c(=O)[nH]1 (stereo not given) | -8.5
COC1CCC(/C(C#N)=C/C2CCC(N(C)C)CC2)CC1 (stereo not given) | 12.9
CCCCCCC(=O)c1ccc2ccccc2c1O | 1.6
COc1ccc(C(Cl)=C(c2ccc(OCCN(C)C)cc2)c2ccc(OCCN(C)C)cc2)cc1 | 29.7
CC1(C)CC(O)=CC(=O)N1 | 15.9
[O-]/[N+](=C\c1ccccc1)[C@H](COCc1ccccc1)c1ccccc1 | -21.8
O=C1OC([C@H](O)c2cccnc2)c2ccccc21 (stereo not given in full) | -17.1
COC(=O)C(=[N+]=[N-])C(=O)c1ccccc1[N+](=O)[O-] | 30.5
CN1CCC2(CC1)C(=NC1CCCCC1)NC(=O)N2c1ccccc1 | -26.4
O=C(NCc1cccs1)OC1CC2CCC1C2 (stereo not given) | 1.6
COC(=O)c1cc(C)ccc1/C=C1\Cc2c(C)cc(C)cc2C1=O | -12.2
Nc1cc([N+](=O)[O-])ccc1N1C(=O)CCCC1=O | -15.2
CC(C)(C)NC(NC(C)(C)C)=C(/C=C(/Cl)[N+](=O)[O-])[N+](=O)[O-] | -5.5
O=C(NCc1ccc([N+](=O)[O-])cc1)c1ccccc1 | 4.15
CC(C)(C)NC(=O)Oc1ccc2ccccc2c1 | 1.75
CSc1ccc(NC(=O)Nc2ccccc2C(F)(F)F)cc1 | 2.05
O=C(ON=C1c2ccccc2C(Br)C(Br)c2ccccc21)c1cc([N+](=O)[O-])cc([N+](=O)[O-])c1 (stereo not given) | 15.8
CNc1nc(=S)nc(-c2ccccc2)s1 | 11.7
CCN(CC)CCOc1ccc(Cc2nc3c([nH]2)c(=O)n(C)c(=O)n3C)cc1 | 21.6

Experiment: NCI Yeast Anticancer Drug Screen. Data for the mec2-1 strain (AID 157)
Settings: S. cerevisiae mec2-1 strain, at 50.0 µM, stronger effect = higher value
Outline: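 Mutant yeast (mec2-1) grown with compound; growth inhibition relative to vehicle control reported.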

SMILES | growth inhibition [%]
C=CCCCCCCCCC(=O)OC1CCCCC1 | 0.2
O=C(O)C(Cc1ccccc1)c1ccccc1 (stereo not given) | -12.4
COc1cc(CC2c3cc(OC)c(OC)cc3CC[N+]2(C)C)c(Oc2cc(CC3c4cc(OC)c(OC)cc4CC[N+]3(C)C)ccc2OC)cc1OC (stereo not given) | 10.1
COC(C)C(NC=O)C(=O)O (stereo not given) | 10.9
O=C1c2ccccc2C(=Cc2cccnc2)c2ccccc21 | 31.9
CC1(C)OCCS1 | 18.1
CC(=O)Oc1nnc(-c2ccccc2)c(-c2ccccc2)n1 | 16.9
Clc1ccc(C2=NCCO2)cc1 | -32.1
CCCCCC(=O)N1SC(NC(=O)OC)=Nc2ccccc21 | 47.5
O=C1CC2(CCC(O)(c3ccc(Cl)cc3)C(C(=O)c3ccc(Cl)cc3)C2)C(=O)c2ccccc2N1 (stereo not given) | -3.55
CC(C)(C)OC(=O)CC1(C)NC(C(=O)O)C(C)(C)S1 (stereo not given) | -0.65
CCCCCCC(O)CCCCCC | -16.4
CCCCCCCCN(CCCCCCCC)CC(O)c1cc(-c2ccccc2)nc2c(-c3ccccc3)cccc12 (stereo not given) | 32.5
CCOC(=O)OCCOCCOC(=O)OCC | -14.2
NNC(=O)CSCC(=O)NN | -2.05
O=C(O)CCSCCCCCCCCCCCCSCCC(=O)O | 18.9
CC(=O)Cc1ccc2[nH]c(C)cc(=O)c2c1 | 5.25
O=[N+]([O-])c1cc(S(=O)(=O)O)cc(S(=O)(=O)O)c1O | 2.6
CN(C)c1nc2ccccc2[nH]1 | -4.25
CCOC(=O)C1CCCCC1C(=O)OCC (stereo not given) | -15.8

SMILES | growth inhibition [%]
CCCCCCCCCCCCOc1ccc(C(C)(C)C)cc1 | -12.8
Nc1nc2c(ncn2C2OC(CO)C3OP(=O)(O)OC32)c(=O)[nH]1 (stereo not given) | -5.1
COC1CCC(/C(C#N)=C/C2CCC(N(C)C)CC2)CC1 (stereo not given) | 16.2
CCCCCCC(=O)c1ccc2ccccc2c1O | -14.8
COc1ccc(C(Cl)=C(c2ccc(OCCN(C)C)cc2)c2ccc(OCCN(C)C)cc2)cc1 | 15.6
CC1(C)CC(O)=CC(=O)N1 | -5.75
[O-]/[N+](=C\c1ccccc1)[C@H](COCc1ccccc1)c1ccccc1 | -17.1
O=C1OC([C@H](O)c2cccnc2)c2ccccc21 (stereo not given in full) | -24.9
COC(=O)C(=[N+]=[N-])C(=O)c1ccccc1[N+](=O)[O-] | 27.4
CN1CCC2(CC1)C(=NC1CCCCC1)NC(=O)N2c1ccccc1 | -6.15
O=C(NCc1cccs1)OC1CC2CCC1C2 (stereo not given) | -7.45
COC(=O)c1cc(C)ccc1/C=C1\Cc2c(C)cc(C)cc2C1=O | -25.8
Nc1cc([N+](=O)[O-])ccc1N1C(=O)CCCC1=O | -4.95
CC(C)(C)NC(NC(C)(C)C)=C(/C=C(/Cl)[N+](=O)[O-])[N+](=O)[O-] | -21.1
O=C(NCc1ccc([N+](=O)[O-])cc1)c1ccccc1 | 4.45
CC(C)(C)NC(=O)Oc1ccc2ccccc2c1 | -14.6
CSc1ccc(NC(=O)Nc2ccccc2C(F)(F)F)cc1 | -3.25
O=C(ON=C1c2ccccc2C(Br)C(Br)c2ccccc21)c1cc([N+](=O)[O-])cc([N+](=O)[O-])c1 (stereo not given) | 8.85
CNc1nc(=S)nc(-c2ccccc2)s1 | 13.3
CCN(CC)CCOc1ccc(Cc2nc3c([nH]2)c(=O)n(C)c(=O)n3C)cc1 | 2.85
